We go through 94 molecules from PubChem BioAssay AID504850 (National Center for Advancing Translational Sciences (NCATS), 2011).

Each structure is given as a SMILES string. The campaign covered roughly 2,300 compounds. About 1,200 (52%) were called active. About 34% were inconclusive and are not listed. Calls follow the shape of the dose curve; as a rule, active = well fitted inhibition curve with a large enough effect; inconclusive = small, poorly fitted or top-dose-only effect, or effect the other way; inactive = no such curve, though single readings can be large or run the other way. The set was probably picked from earlier hits. The list shows a part of the results.
Potency is read from the fitted curve at half-maximal effect.

A short description of this assay: Confirmation screen for delayed death inhibitors of the malarial parasite plastid, 48 hour incubation. Also: nearly all actives have a fitted effect of over 65% in size. The note with it: P. falciparum-infected erythrocytes, luciferase growth; series mostly up to 28.7 µM. The method, boiled down:
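Erythrocytes infected with luciferase-expressing P. falciparum (2% hematocrit, 0.1% parasitemia) incubated with compounds 48 hours at 37 C, 5% CO2, in RPMI/Albumax. Growth inhibition scored as reduced luminescence after detection reagent.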
On to `CCC(=O)N1CCc2cc(S(=O)(=O)N3CCN(c4cc(Cl)ccc4C)CC3)ccc21`, for which the Potency entry is “inactive”. With `COc1ccc(C2CC(=O)C3=C(C2)Nc2ccccc2NC3c2coc3ccccc3c2=O)cc1OC` (centres undefined), the Potency is 1.26 µM (active). `COc1cc(/C=C2\COC/C(=C\c3cc(OC)c(OC)c(OC)c3)C2=O)cc(OC)c1OC`: the Potency was 2.82 µM (active). For the molecule `Cc1noc(/C=C/c2nn(C)cc2Cl)c1[N+](=O)[O-]`, the Potency is 12.6 µM (active). In the case of `CC(C)NC(=O)c1onc(CSc2cccc3ccccc23)c1C(=O)O` it was “inactive”; in that of `CCCN1CCc2c(sc3nc(SCC)n(-c4ccccc4)c(=O)c23)C1`, 1.78 µM (active); in that of `COc1cccc([C@@H]2Oc3ccc(OC)cc3C(=O)[C@H]2O)c1`, 7.94 µM (active). With `COc1ccc(Cn2c(O)c(C=Nc3ccc(O)cc3)c3ccccc3c2=O)cc1` the figure was 10 µM (active); with `C[C@@H](CN1C2=NC[C@H](Cc3ccc(O)cc3)N2C[C@H]1Cc1ccc(O)cc1)NC(=O)CCC1CCCCC1`, 8.91 µM (active); with `O=C1C2CCCN2C(c2ccccc2)N1c1ccc(Cl)cc1` (centres undefined), “inactive”.

As for `Nc1cccc2c1C(=O)N(C(=O)/C=C/c1ccc(F)cc1)C2=O`, the Potency entry is “inactive”. For the molecule `Cc1ccc(-c2nc(CSc3nc4ccccc4c(=O)n3CCO)cs2)cc1`, the Potency result was “inactive”.

Turning to `O=C(CCC1N=C2c3ccccc3N=C(SCC(=O)NCc3ccco3)N2C1=O)NCc1ccco1` (centres undefined), the Potency result was “inactive”. In the case of `C/C(CC(=O)NC1CCCCC1)=N\NC(=O)COc1ccc(C)cc1Br` it was “inactive”; in that of `CCN(CC)CCC[C@H](C)Nc1c2ccc(Cl)cc2nc2ccc(OC)cc12`, 0.178 µM (active). With `CC1=CC(C)(C)N2C(=O)C3(NCCc4c3[nH]c3ccccc43)c3cc(C)cc1c32` (centres undefined) the figure was 14.1 µM (active); with `CC(NC(=O)c1cc2sccc2n1C)c1ccc2c(c1)OCCO2` (centres undefined), “inactive”; with `Cc1cc(C)cc(CC(Cc2nc3ccccc3[nH]2)c2nc3ccccc3[nH]2)c1` (centres undefined), 2.24 µM (active). For the molecule `CC(=O)N1CCc2cc(S(=O)(=O)NCCC(=O)N3CCN(c4ccccn4)CC3)ccc21`, the Potency was 11.2 µM (active). In the case of `OC(c1ccccc1)(c1ccccc1)C1CCN(C(=S)NCCc2ccccc2)CC1` it was 11.2 µM (active). Take `Cc1c(OCC(=O)NCC(O)c2ccccc2)ccc2c3c(c(=O)oc12)CCC3` (centres undefined): the Potency is 14.1 µM (active). On to `O=C(COc1ccccc1)N1CCN(S(=O)(=O)c2ccc(Br)cc2)CC1`, for which the Potency is 11.2 µM (active). In the case of `CCOC(=O)C1=C(C)N=c2s/c(=C\c3ccc(OCC(=O)O)cc3)c(=O)n2C1c1ccc(OC(C)C)cc1` (centres undefined) it was 5.01 µM (active); in that of `O=Cc1s/c(=N\S(=O)(=O)c2ccccc2)n(CCCCl)c1Cl`, “inactive”; in that of `CC(=O)c1c(C)cc(C)c(CSc2nc(C)cc(=O)[nH]2)c1C`, “inactive”. Consider `CCN(CC)S(=O)(=O)c1cc(NC(=O)C(C)OC(=O)c2[nH]c(C)c(C(C)=O)c2C)ccc1C` (centres undefined), for which the Potency is 4.47 µM (active).

In the case of `O=C(COC(=O)C1C2CC3OC(=O)C1C3C2)Nc1ccccc1` (centres undefined), the Potency entry was “inactive”. In the case of `CCCSc1nc2c(cnn2-c2ccccc2)c(=O)[nH]1`, the Potency result was “inactive”. With `CCOC(=O)C(Cc1ccccc1)C(=O)Nc1cccc2ccccc12` (centres undefined) the figure was 3.98 µM (active). In the case of `Cn1nc(CC(=O)Nc2ncc(Br)s2)c2ccccc2c1=O` it was 11.2 µM (active); in that of `O=C(COc1ccccc1Cl)NC(=S)N1CCc2ccccc21`, 12.6 µM (active).

`O=C(Nc1ccc(N2CCN(C(=O)c3ccccc3)CC2)cc1)c1ccc([N+](=O)[O-])o1`: the Potency was 5.01 µM (active).

Take `C=CCNC(=O)c1onc(CSc2ccccc2CC)c1C(=O)O`: the Potency result was “inactive”.

Take `CC(C)(C)OC(=O)NCCCCCNC(=O)c1[nH]cnc1C(=O)Nc1nccs1`: the Potency is 10 µM (active). With `O=C(c1ccccc1Br)N1CCN(c2ccccn2)CC1` the entry was “inactive”. In the case of `COc1cccc(S(=O)(=O)NCc2ccc(C(=O)NCc3ccccn3)cc2)c1` it was “inactive”; in that of `COc1cccc(CN2CCN(c3nc4nonc4nc3N3CCCCC3)CC2=O)c1`, 10 µM (active).

For `Cn1cnc([N+](=O)[O-])c1Sc1ccc(Br)cc1`, the Potency entry is “inactive”. As to `CCC(=O)N1CCc2cc(S(=O)(=O)N3CCCCCC3)ccc21`, the Potency was 12.6 µM (active). Regarding `CCc1ccc(Nc2n[n+](-c3ccccc3)c(-c3cccc(Cl)c3Cl)s2)cc1`, the Potency was 3.16 µM (active). As to `CSc1ccc(CNc2cccc3ccccc23)cc1`, the Potency entry is “inactive”.

With `Cc1c(CC(=O)N2C[C@H]3C[C@@H](C2)c2cccc(=O)n2C3)c(=O)oc2cc3occ(C(C)(C)C)c3cc12`, the Potency was 12.6 µM (active). With `CCOC(=O)c1cc(-c2ccc(C)cc2)n(CCC(=O)NCCN(C)C)c1C` the figure was 11.2 µM (active). With `O=C1NC(NS(=O)(=O)c2ccc(Cl)cc2)(C(F)(F)F)C(=O)N1Cc1cccnc1` (centres undefined) the entry was “inactive”; with `COc1cccc2sc(Nc3nnc(-c4ccc(F)cc4)o3)nc12`, 7.08 µM (active); with `Cc1cc(=O)nc2c3ccccc3n(CC(=O)NCCC3=CCCCC3)n12`, 12.6 µM (active).

With `N=c1c2c(n(Cc3ccc(Cl)cc3)c3c1CCC3)CCC2`, the Potency is 0.562 µM (active). As for `CCCCCCC1C(C#N)=C(N)OC2=C1C(=O)CCC2` (centres undefined), the Potency result was “inactive”. Regarding `Cn1c(=O)oc2cc(S(=O)(=O)NCCC(=O)NCc3ccc(F)cc3)ccc21`, the Potency is 15.8 µM (active). Consider `COc1ccc(NC(=S)N(CCCN2CCCCCC2)Cc2cccs2)cc1`, for which the Potency is 11.2 µM (active). For `CCOC(=O)[C@H]1[C@H]2COc3cc(OC)ccc3[C@@H]2N2C(=O)N(c3ccc(Cl)cc3)C(=O)[C@@]12C`, the Potency is 12.6 µM (active). Consider `CCOC(=O)C1CCN(c2c(NCc3ccc(C(=O)NCCC(C)C)cc3)c(=O)c2=O)CC1`, for which the Potency was 2.24 µM (active). In the case of `O=[N+]([O-])c1ccc(C[n+]2cccc3c4ccccc4ccc32)cc1` it was 0.398 µM (active); in that of `Clc1ccc2nc(-c3ccccn3)c(Nc3ccc4c(c3)OCO4)n2c1`, 11.2 µM (active). With `Cc1ccccc1C1c2[nH]c3ccccc3c2CCN1Cc1cccn1-c1ncccn1` (centres undefined) the figure was 12.6 µM (active); with `CCc1noc(C)c1C(=O)NC1CC(C)(C)Cc2c1cnn2-c1ccccc1` (centres undefined), 15.8 µM (active). As to `CC1(C)CCSC(/C=C/c2ccccc2)=N1`, the Potency is 7.94 µM (active). With `CCCN1CCN(C(=O)C2CCN(S(=O)(=O)c3ccc4c(c3)NC(=O)C(C)S4)CC2)CC1` (centres undefined) the figure was 12.6 µM (active); with `Cc1cc2nsnc2c(S(=O)(=O)N2CCN(C)CC2)c1C`, “inactive”; with `CN(C)c1ccc2nc3ccc(=[N+](C)C)cc-3sc2c1`, 0.0794 µM (active). Regarding `CCOc1cc(/C=C/C(=O)Nc2ccc(C(=O)NCCN(CC)CC)cc2)ccc1OCC(C)C`, the Potency was 1.78 µM (active). In the case of `O=c1cc(CSc2nc(NCc3ccccc3)c3ccccc3n2)nc2ccc(Cl)cn12` it was 5.01 µM (active). On to `Cc1cc([N+](=O)[O-])ccc1NC(=O)CSc1nncn1-c1cccnc1`, for which the Potency entry was “inactive”. With `CCOc1cc(/C=C2\CN(CC)C/C(=C\c3ccc(O)c(OCC)c3)C2=O)ccc1O` the figure was 3.98 µM (active); with `Cc1cccc(NC(=S)/N=C(\N)Nc2nc(C)c3ccccc3n2)c1`, 12.6 µM (active). With `CCOc1ccc(N(C(=O)c2snc(C(N)=O)c2N)C(C(=O)NCC2CCCO2)c2c[nH]c3ccccc23)cc1` (centres undefined) the figure was 3.55 µM (active); with `O=C(/C=C/c1cccnc1)/C=C/c1cccnc1`, 4.47 µM (active); with `COc1cc2c(cc1NC(=O)c1ccc(C(C)(C)C)cc1)CCCC2`, 11.2 µM (active).

As to `c1ccc(Cn2nnc3c(N4CCCCCC4)ncnc32)cc1`, the Potency was 14.1 µM (active). In the case of `O=C(O)CCn1c(-c2ccccc2)cc2c1CCCC2=O` it was “inactive”; in that of `Cc1cnc(CNC(=O)c2ccc3oc(Cc4ccccc4)nc3c2)[nH]1`, 15.8 µM (active); in that of `Cc1cccc(-c2ccc3ncnc(NCc4cccs4)c3c2)c1`, 7.08 µM (active). With `O=C(COc1ccccc1)NNc1c2ccccc2nc2ccccc12` the figure was 11.2 µM (active); with `COc1ccc(-c2c(C(C)=O)c(C)n(C)c2C)cc1`, 12.6 µM (active). In the case of `CC1S/C(=N/N=C/c2ccco2)N(Cc2ccccc2)C1=O` (centres undefined) it was “inactive”. Take `CSc1ccc(CNC(=O)C(C)n2nc(C)c3c(C)n(-c4ccccc4)nc3c2=O)cc1` (centres undefined): the Potency is 14.1 µM (active). For the molecule `Cc1nc2scc(C)n2c(=O)c1S(=O)(=O)NCc1ccccc1Cl`, the Potency result was “inactive”.

In the case of `CC1CCCN(Cc2c(O)ccc3c(=O)c(-c4nc5ccccc5s4)c(N)oc23)C1` (centres undefined), the Potency is 0.316 µM (active). With `OC1(c2cccs2)CN(c2ccc(Br)cc2)C2=[N+]1CCCS2` (centres undefined) the figure was 12.6 µM (active); with `COc1ccc2[nH]c3c(NCCN(C(C)C)C(C)C)ncnc3c2c1`, 5.62 µM (active); with `O=C(c1[nH]ncc1-c1cccc(Br)c1)C1CO1` (centres undefined), 12.6 µM (active). As for `CCOc1ccc2c(c1)C(N(CCN1CCOCC1)C(=O)Nc1ccccc1)CC(C)(C)O2` (centres undefined), the Potency is 12.6 µM (active). In the case of `COc1cccc(N/C(SCc2cccc([N+](=O)[O-])c2)=C(/C#N)C(N)=O)c1` it was “inactive”; in that of `Cn1c(=O)c([N+](=O)[O-])c(-n2ccnc2)c2ccccc21`, 12.6 µM (active). In the case of `CC(C)(C)C1C/C(=C/c2ccccn2)C(=O)/C(=C/c2ccccn2)C1` (centres undefined) it was 0.316 µM (active); in that of `COc1ccc(-c2cc(CNC(=O)CCl)on2)cc1`, 1.58 µM (active); in that of `C[N+]1(CCCCSc2ccc(O)cc2)CCCCC1`, 7.08 µM (active). With `Cc1cc(C)cc(-n2c(N)c(C(=O)Nc3c(C)n(C)n(-c4ccccc4)c3=O)c3nc4ccccc4nc32)c1` the figure was 4.47 µM (active); with `CCO[C@H]1OC(C(=O)N2CCN(Cc3ccc4c(c3)OCO4)CC2)=C[C@@H](c2ccc(C(F)(F)F)cc2)[C@@H]1CCCO`, 3.55 µM (active). For the molecule `Cc1[nH]c(=O)c(C(=O)/C=C/c2ccccc2F)c2c1CCCC2`, the Potency was 7.08 µM (active). In the case of `CN(C(=O)CN1C(=O)CCSc2ccc(S(=O)(=O)N3CCCC3)cc21)c1ccccc1`, the Potency is 11.2 µM (active).

On to `COc1ccc2cc3cc(C(=O)Nc4ccc5c(c4)OCO5)oc3nc2c1`, for which the Potency was 5.01 µM (active).

As to `Cc1cc(=O)n2nc(N3CCC(C(=O)NCc4ccc(Cl)cc4)CC3)sc2n1`, the Potency was 12.6 µM (active). As for `CCCCCCCNC(=O)C1(CC2CC(c3ccc(Cl)cc3)=NO2)CCN(C(=O)Cc2ccc(F)cc2)CC1` (centres undefined), the Potency was 11.2 µM (active).
